Among the data in PubChem BioAssay AID640 (Columbia University Molecular Screening Center, 2007) are inhibition values, retold here.

Hit rate of the full screen: of about 96,000 compounds, about 200 (0.21%) were called active. Many of the other results were omitted from the sample, so actives are more common in it than they were. A number with no mark means an inactive call.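 The calls were made as follows: active = inhibition at 2 µM at or above a set limit, the screen mean plus 3 SD (cut at about 24% in these data); inactive = the rest.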

Chain of Tyrosine-protein phosphatase non-receptor type 22 (Homo sapiens) (Q9Y2R2 whole entry, looked up, the tested form may be a part): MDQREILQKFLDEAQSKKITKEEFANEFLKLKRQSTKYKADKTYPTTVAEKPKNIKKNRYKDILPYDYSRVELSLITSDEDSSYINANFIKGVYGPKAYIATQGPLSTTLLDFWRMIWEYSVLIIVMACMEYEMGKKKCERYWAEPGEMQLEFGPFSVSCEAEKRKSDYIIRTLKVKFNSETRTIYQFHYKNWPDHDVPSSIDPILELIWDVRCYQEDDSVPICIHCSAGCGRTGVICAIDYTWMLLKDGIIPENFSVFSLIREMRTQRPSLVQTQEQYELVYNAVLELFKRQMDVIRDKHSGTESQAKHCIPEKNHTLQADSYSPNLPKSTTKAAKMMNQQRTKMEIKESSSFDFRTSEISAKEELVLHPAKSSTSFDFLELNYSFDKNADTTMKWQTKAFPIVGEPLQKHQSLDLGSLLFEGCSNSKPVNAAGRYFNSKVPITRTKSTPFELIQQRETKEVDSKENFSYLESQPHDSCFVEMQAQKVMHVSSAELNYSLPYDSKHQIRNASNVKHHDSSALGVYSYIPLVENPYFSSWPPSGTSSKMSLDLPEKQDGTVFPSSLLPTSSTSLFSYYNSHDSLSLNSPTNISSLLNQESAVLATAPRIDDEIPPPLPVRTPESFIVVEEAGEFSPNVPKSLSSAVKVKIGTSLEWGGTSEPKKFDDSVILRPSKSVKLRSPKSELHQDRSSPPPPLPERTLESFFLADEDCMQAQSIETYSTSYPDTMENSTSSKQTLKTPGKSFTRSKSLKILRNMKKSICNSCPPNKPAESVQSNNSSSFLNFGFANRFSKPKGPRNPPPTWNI

This experiment addresses Tyrosine-protein phosphatase non-receptor type 22 (Homo sapiens) (UniProt Q9Y2R2). Nature of the experiment: PTPN22 phosphatase inhibitors, primary screen, biochemical, DiFMUP fluorescence, 2 µM (AID 640).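 Also: 0% = DMSO with enzyme and 100% = enzyme fully blocked by orthovanadate.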 Conditions: recombinant LYP catalytic domain, at 2 µM, active compounds read high.
Regarding `O=C(Nc1cccc(NC(=O)c2ccco2)c1)c1cnccn1`, the inhibition (in general, the drop in the measured response relative to a control, in per cent) was -8.1%.
In the case of `Cc1ccc(CN(C(=O)c2sc3ccccc3c2Cl)C2CCS(=O)(=O)C2)cc1` (configuration not stated), the inhibition was 3.5%.
On to `Cc1ccc(-c2nc3ccccc3[nH]2)cc1N`, for which the inhibition was 0.9%.
On to `COc1ccc([N+](=O)[O-])cc1C1NN=C(c2cccc3ccccc23)S1` (configuration not stated), for which the inhibition was 10.1%.
Regarding `Cc1ccc2oc(=O)c3cnn(CC(=O)N(Cc4ccco4)C4CCCCC4)c3c2c1`, the inhibition was 3.6%.
As for `CCCCCCc1cc2cc(-c3nnc(-c4ccccc4)o3)c(=O)oc2cc1O`, the inhibition is 16%.
For `COc1ccc(CN2CCn3ncc(C(=O)Nc4ccc(Cl)cc4Cl)c3C2=O)cc1`, the inhibition is -3.3%.
For `COc1ccc(C(C#N)Nc2ccccc2C)cc1` (configuration not stated), the inhibition was 7.5%.
The figure for `O=C(Nc1cccc2ncccc12)C(Cl)(Cl)Cl` is -4%.
`Cc1nc2cc(NC(=O)NCc3ccccc3)ccc2o1`: the inhibition was -5.6%.
For `COc1ccc(-n2c(C)csc2=S)cc1`, the inhibition was -3.8%.
Take `CCC(C)NC(=O)CSC1=Nc2ccccc2C2=NC(CCC(=O)NCc3ccco3)C(=O)N12` (configuration not stated): the inhibition is 6.7%.
As to `CCOC(=O)c1ccc(COC(=O)CCc2nc(-c3ccccc3)c(-c3ccccc3)o2)cc1`, the inhibition was 10.3%.
Consider `Cc1nn(C(C)CC(=O)O)c(C)c1C` (configuration not stated), for which the inhibition is 7.9%.
As to `O=C(c1ccc2c(c1)OCO2)N1CCN(C(=O)c2ccco2)CC1`, the inhibition is -5%.
In the case of `CC1CCCCN1S(=O)(=O)c1ccc(C(=O)Nc2nnc(-c3cccs3)o2)cc1` (configuration not stated), the inhibition was 17.2%.
Regarding `c1ccc(-c2nccc(-c3ccc(-n4cnc5ccccc54)cc3)n2)nc1`, the inhibition is 39.8% (active).
`Cc1ccc(Cl)cc1NC(=O)COC(=O)C1CCCCC1`: the inhibition was -5.7%.
In the case of `O=C(c1cccc2ccccc12)N1CCN(c2ccccc2F)CC1` it was -10.2%.
On to `CN1CCN(C(=O)Cn2c(C(F)(F)F)nc3ccccc32)CC1`, for which the inhibition was 1.3%.
Regarding `CC(C)(C)NC(=O)CSC(=Nc1ccccc1F)NC#N`, the inhibition is 11.7%.
The figure for `COC(=O)C1=C(Nc2ccc(C)cc2)C=C(C)C(C(=O)OC)C1c1ccc(F)cc1` (configuration not stated) is -3.3%; for `O=C(Cn1c(-c2ccc(Cl)cc2)noc1=O)N1CCN(c2ccccc2F)CC1` it is 27.2% (active).
For the molecule `CCOC(=O)NNC(=O)c1ccc(Cl)cc1`, the inhibition was -7.6%.
As to `c1ccc(-c2ccnc3nc(-n4cccc4)nn23)cc1`, the inhibition is 9.9%.
Take `COc1ccc(Nc2cc(=O)oc3ccccc23)cc1`: the inhibition was 5%.
On to `COc1cc(OC)cc(-c2cc3nc(C4CCN(C(=O)OC(C)(C)C)CC4)cc(=O)n3[nH]2)c1`, for which the inhibition is -4.9%.
In the case of `COc1cccc(-c2nnc(NC(=O)c3ccc(S(=O)(=O)N(CC(C)C)CC(C)C)cc3)o2)c1`, the inhibition is 24.4% (active).
In the case of `Cc1ccc(OCC(=O)N/N=C/c2ccncc2)cc1` it was 10.7%; in that of `Cn1c(=O)c2c(nc(N3CCOCC3)n2CCNC2=NCCC2)n(C)c1=O`, -6.1%.
Consider `O=C(CSc1nc2ccccc2o1)N1c2ccccc2Sc2ccc(Cl)cc21`, for which the inhibition is 4.8%.
On to `O=C(CSc1ccccc1)Nc1ccc(NC(=O)c2ccco2)cc1`, for which the inhibition is 8.9%.
Take `O=C(CSc1nnc(-c2cccs2)n1Cc1ccccc1)N1CCc2ccccc2C1`: the inhibition is -1.7%.
As to `CCOc1cccc(NC(=O)Cn2nc(-c3ccc4c(c3)OCCO4)ccc2=O)c1`, the inhibition is 7.6%.
Consider `O=C(c1ccc(CN2CCOCC2)cc1)N1CCN(c2ccccc2F)CC1`, for which the inhibition was -7.2%.
The figure for `Cc1cccc(NC(=O)N(Cc2cc3cc(C)cc(C)c3[nH]c2=O)CC2COCCO2)c1` (configuration not stated) is 2.6%; for `CCOC(=O)CN(Cc1ccc(OC)c(OC)c1)S(=O)(=O)c1ccc(OC)cc1` it is 4.6%; for `Cc1cc2c(cc1C)N(C(=O)CN1C(=O)c3ccccc3C1=O)C(C)(C)c1ssc(=S)c1-2` it is 2.3%.
The figure for `Clc1ccccc1SCc1nc2ccccc2[nH]1` is 2.7%.
Consider `COc1ccc(Oc2c(Cl)cnn(-c3ccccc3)c2=O)cc1`, for which the inhibition was -10.1%.
For `Brc1ccc(-c2nnc(-c3ccccc3)o2)o1`, the inhibition is -8.3%.
The figure for `CC(C)OC(=O)CN1C(=O)C(=O)c2ccccc21` is -2.8%; for `Cc1noc(COc2ccccc2OCc2onc(C)c2Cl)c1Cl` it is -6.2%.
`CCC(=O)Oc1cccc(C(=O)Nc2ccc(-c3nnc(-c4ccco4)o3)cc2)c1`: the inhibition is 8.1%.
Consider `COc1ccc2nc(SCC(=O)Nc3c(C)cc(C)cc3C)[nH]c2c1`, for which the inhibition was -3.6%.
As to `CC(C)(C)c1ccc(C(=O)NCC(=O)OCN2C(=O)c3ccccc3C2=O)cc1`, the inhibition was -8.4%.
For `O=C(c1cccc(F)c1)N1CCN(c2ccc([N+](=O)[O-])c(N3CCCCC3)c2)CC1`, the inhibition is 8.1%.
Turning to `COc1ccc(Cc2nnc(SCC(=O)c3cccc([N+](=O)[O-])c3)n2C)cc1`, the inhibition was 15.2%.
Consider `COc1cc(CNCc2cccs2)cc(Br)c1OC`, for which the inhibition was 1.7%.
In the case of `O=S(=O)(NN=C1CCCCCCC1)c1ccc(Br)cc1`, the inhibition was 6.1%.
With `COC(=O)c1ccc(C2C(Oc3ccccc3C)C(=O)N2CCc2ccc(OC)c(OC)c2)cc1` (configuration not stated), the inhibition was -11.5%.
Consider `Cc1ccc(NC(=O)CSCC(=O)N2CCOCC2)cc1`, for which the inhibition is -3.1%.
Take `O=C1CCCC2=C1C(c1ccccc1)n1c(s/c(=C/c3cccc(F)c3)c1=O)=N2` (configuration not stated): the inhibition was 3.1%.
On to `CCOC(=O)c1c(NC(C)=O)sc2c(O)c(Br)ccc12`, for which the inhibition is 7.9%.
Regarding `CS(=O)(=O)N(CC(=O)Nc1ccc(Cl)c(Cl)c1)C1CCCCC1`, the inhibition was -10%.
The figure for `COc1ccc(Br)cc1CN1CCN(C(=O)c2cccc(OC)c2OC)CC1` is 0.1%; for `COC(=O)CNC(c1ccccc1Cl)c1cc(Br)ccc1NC(=O)CCN1CCOCC1` (configuration not stated) it is 7.7%.
For the molecule `CCSc1nc(-c2ccc(OC)cc2)cc(-c2ccc(OC)cc2)c1C#N`, the inhibition is -15.9%.
Regarding `Clc1ccc(C2=CSC3=Nc4cccc5cccc(c45)N23)cc1`, the inhibition is 13.9%.
In the case of `COc1cc(S(=O)(=O)N(Cc2cccs2)C2CC2)ccc1-n1cnnn1` it was -4.5%.
Take `CCSc1nnc(NC(=O)c2ccc(C)cc2)s1`: the inhibition was -2.4%.
The figure for `Cc1cc(S(=O)(=O)NC2CCCCC2)ccc1OCC(=O)NCc1cccnc1` is -9.7%.
